Drawing on PubChem BioAssay (NCATS), this text covers Potency for 35 compounds.

Each structure is given as a SMILES string. Records with an inconclusive call do not appear. Entries that show only a call come without a potency. The source made the active and inactive calls. Calls follow the shape of the dose curve; as a rule, active = well fitted cell-killing curve with a large enough effect; inconclusive = small, poorly fitted or top-dose-only effect, or effect the other way; inactive = no such curve, though single readings can be large or run the other way.
Also: nearly all actives have a fitted effect of over 30% in size.
Potency is read from the fitted curve at half-maximal effect.

The nature of the first assay: Quantitative High-Throughput drug screen in 47 multiple myeloma cell lines against the NCATS MIPE library collection: RPMI8226_ATCC cell viability assay (AID 1919871). The following applies: RPMI8226 myeloma viability, CellTiter-Glo ATP luminescence, 48 h; series mostly up to 45.8 µM. In a few lines:
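MIPE 4.0 approved/investigational drugs; 500 cells/well; 48 h 37 °C humidified 5% CO2; CTG luminescence readout; DMSO = 100%, media = 0% viability.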
On the technique in general: Cellular ATP, detected with luciferase, serves as a proxy for viable cell number.
With `c1ccc(CCCN2CCN(CCOC(c3ccccc3)c3ccccc3)CC2)cc1`, the Potency is 20900 nM (active).
For the compound `C[C@]12CC[C@H]3[C@@H](CCC4=CC(=O)CC[C@@]43C)[C@H]1CC[C@H]2O`, the Potency result is “inactive”.
Still for that read-out and setting: then `Cc1c(C(=O)Nc2cccc(C(F)(F)F)c2)cc(-c2ccccc2)n1CCCN1CCOCC1`, with 14800 nM (active); and `CCOC(=O)c1c(C(C#N)=CN)c2ccc(Cl)c(Cl)c2n1C`, with “inactive”; and `CC[C@@H](C(N)=O)N1CCCC1=O`, with “inactive”.
On the same count and under the same terms, as for `CCc1c(C(=O)C(N)=O)c2c(OCC(=O)O)cccc2n1Cc1ccccc1`, the entry is “inactive”; as for `C[C@@H]1O[C@@H](O[C@@H]2C=C3CC[C@@H]4[C@@H](CC[C@]5(C)[C@H](c6ccc(=O)oc6)CC[C@@]45O)[C@@]3(C)CC2)[C@H](O)[C@H](O)[C@H]1O`, 23.5 nM (active).
For `C[C@@]12OC(=O)[C@]1([C@@H](O)[C@@H]1C=CCCC1)NC(=O)[C@H]2CCCl`, the Potency was 29.6 nM (active).
Same read-out and setting: then `O=C(Oc1ccc([N+](=O)[O-])cc1)N1CCN(Cc2cccc(Oc3ccccc3)c2)CC1`, with “inactive”.
Turning to `C=C1C[C@H]2[C@H]3CCC(=O)[C@@]3(C)CC[C@@H]2[C@@]2(C)C=CC(=O)C=C12`, the Potency is 18700 nM (active).
Turning to `CC(C)(C)[C@]1(O)C[C@@H]2OC(=O)C[C@@]23C(=O)O[C@@H]2OC(=O)[C@H](O)C213` (stereo partly specified), the Potency result was “inactive”.
The same measure, in the same setting: as for `CC(=Cc1csc(C)n1)[C@@H]1C[C@H]2O[C@]2(C)CCC[C@H](C)[C@@H](O)[C@@H](C)C(=O)C(C)(C)[C@@H](O)CC(=O)O1`, the entry is “inactive”.
Same read-out and setting: then `c1ccc2c(CN3CCNCC3)cccc2c1`, with “inactive”; and `COc1cc([C@@H]2c3cc4c(cc3[C@@H](O)C3COC(=O)C32)OCO4)cc(OC)c1O` (stereo partly specified), with 118 nM (active).
Still for that read-out and setting: as for `O=c1cccc2n1CC1CNC[C@H]2C1`, the entry is “inactive”.
In the case of `COc1ccc(CC2NCCc3cc(OC)c(OC)cc32)cc1OC` (stereo unspecified), the Potency result was “inactive”.
The same measure, in the same setting: as for `CCCN1CCO[C@@H]2c3cc(O)ccc3OC[C@@H]21`, the entry is “inactive”; as for `Oc1ccc2c3c1O[C@H]1c4[nH]c5c(c4C[C@@]4(O)[C@@H](C2)N(CC2CC2)CC[C@]314)C[C@@]1(O)[C@H]2Cc3ccc(O)c4c3[C@@]1(CCN2CC1CC1)[C@H]5O4`, “inactive”; as for `C[C@]12COC(=O)C[C@@H]1CC[C@@H]1[C@H]2CC[C@@]2(C)[C@H]1CC[C@]2(C)O`, “inactive”.
The same measure, in the same setting: as for `C#C[C@]1(O)C=C[C@@H]2[C@@H]3CCC4=CC(=O)CC[C@@H]4[C@H]3CC[C@@]21CC`, the entry is “inactive”.
For `Clc1ccccc1C(c1ccccc1)(c1ccccc1)n1cccn1`, the Potency was 20900 nM (active).
Regarding `CC(=CCCC1=CCC(C2=CC(=O)OC2O)OC1O)CCC1=C(C)CCCC1(C)C` (stereo unspecified), the Potency is 11.8 nM (active).
With `CC1=NN=C(c2ccc(N)cc2)c2cc3c(cc2C1)OCO3`, the Potency entry is “inactive”.

Another assay is described as follows: Quantitative High-Throughput drug screen in 47 multiple myeloma cell lines against the NCATS MIPE library collection: OPM2_DSMZ cell viability assay (AID 1919872). The following applies: OPM2 myeloma viability, CellTiter-Glo ATP luminescence, 48 h; series mostly up to 45.8 µM. In outline: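 Viability readout: CellTiter-Glo luminescence following 5 min room-temperature incubation with reagent. Prior exposure: 48 h, 37C, humidified 5% CO2, 500 cells per well.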
On to `c1ccc(CCCN2CCN(CCOC(c3ccccc3)c3ccccc3)CC2)cc1`, for which the Potency was 26400 nM (active).
The same measure, in the same setting: then `C[C@]12CCC(=O)C(O)=C1CC[C@@H]1[C@H]3CCC(=O)[C@@]3(C)CC[C@@H]12`, with “inactive”; and `Cc1nc(-c2ccc(-c3ccc(C(=O)N4CCc5cc6c(cc54)C4(CCN(C)CC4)CO6)cc3)c(C)c2)no1`, with “inactive”; and `C[C@]12CC[C@H]3[C@@H](CCC4=CC(=O)CC[C@@]43C)[C@H]1CC[C@H]2O`, with “inactive”.
Same read-out and setting: then `CCOC(=O)c1c(C(C#N)=CN)c2ccc(Cl)c(Cl)c2n1C`, with “inactive”; and `CC[C@@H](C(N)=O)N1CCCC1=O`, with “inactive”; and `C[C@@H]1CC[C@H]2[C@@H](C)C(=O)O[C@@H]3O[C@@]4(C)CC[C@H]1[C@]32OO4`, with 264 nM (active).
As to `CCc1c(C(=O)C(N)=O)c2c(OCC(=O)O)cccc2n1Cc1ccccc1`, the Potency entry is “inactive”.
The same measure, in the same setting: then `CC(C)N(CCNC(=O)CN1CCCC1=O)C(C)C`, with “inactive”; and `C[C@@H]1O[C@@H](O[C@@H]2C=C3CC[C@@H]4[C@@H](CC[C@]5(C)[C@H](c6ccc(=O)oc6)CC[C@@]45O)[C@@]3(C)CC2)[C@H](O)[C@H](O)[C@H]1O`, with 9.3 nM (active); and `C[C@](O)(COc1ccc(C#N)cc1)C(=O)Nc1ccc(C#N)c(C(F)(F)F)c1`, with “inactive”.
Still for that read-out and setting: then `C=C[C@@H]1CN2CCC1C[C@@H]2[C@@H](O)c1ccnc2ccccc12` (stereo partly specified), with 20900 nM (active).
The same measure, in the same setting: then `C[C@@]12OC(=O)[C@]1([C@@H](O)[C@@H]1C=CCCC1)NC(=O)[C@H]2CCCl`, with 37.2 nM (active); and `O=C(Oc1ccc([N+](=O)[O-])cc1)N1CCN(Cc2cccc(Oc3ccccc3)c2)CC1`, with “inactive”.
For `CSCC[C@@H](NC(=O)[C@@H](Cc1ccccc1)NC(=O)CNC(=O)CNC(=O)[C@@H](N)Cc1ccc(O)cc1)C(=O)O`, the Potency entry was “inactive”.
Turning to `C=C1C[C@H]2[C@H]3CCC(=O)[C@@]3(C)CC[C@@H]2[C@@]2(C)C=CC(=O)C=C12`, the Potency result is “inactive”.
Same read-out and setting: as for `CC(C)(C)[C@]1(O)C[C@@H]2OC(=O)C[C@@]23C(=O)O[C@@H]2OC(=O)[C@H](O)C213` (stereo partly specified), the entry is “inactive”; as for `CC(=Cc1csc(C)n1)[C@@H]1C[C@H]2O[C@]2(C)CCC[C@H](C)[C@@H](O)[C@@H](C)C(=O)C(C)(C)[C@@H](O)CC(=O)O1`, “inactive”.
Same read-out and setting: as for `C[C@]12CC[C@@H]3[C@@H](CCC4=CC(=O)CC[C@@H]43)[C@@H]1CC[C@@H]2OC(=O)CCc1ccccc1`, the entry is “inactive”; as for `c1ccc2c(CN3CCNCC3)cccc2c1`, “inactive”; as for `COc1cc([C@@H]2c3cc4c(cc3[C@@H](O)C3COC(=O)C32)OCO4)cc(OC)c1O` (stereo partly specified), 41.8 nM (active).
Still for that read-out and setting: then `C[C@]12Cc3cn[nH]c3C[C@@H]1CC[C@@H]1[C@H]2CC[C@@]2(C)[C@H]1CC[C@]2(C)O`, with “inactive”; and `CCC(=O)OC1CCC2C3CCC4=CC(=O)CC[C@@]4(C)C3CC[C@]12C` (stereo partly specified), with “inactive”; and `O=C1C=CC[C@@H]2[C@H]3CCCN4CCC[C@@H](CN12)[C@@H]34`, with “inactive”.
Take `CCN(CC)C(=O)c1ccc(C2=CC3(CCNCC3)Oc3cccc(O)c32)cc1`: the Potency result was “inactive”.
Same read-out and setting: then `O=c1cccc2n1CC1CNC[C@H]2C1`, with “inactive”; and `COc1ccc(CC2NCCc3cc(OC)c(OC)cc32)cc1OC` (stereo unspecified), with “inactive”.
With `CCCN1CCO[C@@H]2c3cc(O)ccc3OC[C@@H]21`, the Potency result is “inactive”.
On to `Oc1ccc2c3c1O[C@H]1c4[nH]c5c(c4C[C@@]4(O)[C@@H](C2)N(CC2CC2)CC[C@]314)C[C@@]1(O)[C@H]2Cc3ccc(O)c4c3[C@@]1(CCN2CC1CC1)[C@H]5O4`, for which the Potency entry was “inactive”.
The same measure, in the same setting: as for `C[C@]12COC(=O)C[C@@H]1CC[C@@H]1[C@H]2CC[C@@]2(C)[C@H]1CC[C@]2(C)O`, the entry is “inactive”; as for `C#C[C@]1(O)C=C[C@@H]2[C@@H]3CCC4=CC(=O)CC[C@@H]4[C@H]3CC[C@@]21CC`, “inactive”; as for `CC(=CCCC1=CCC(C2=CC(=O)OC2O)OC1O)CCC1=C(C)CCCC1(C)C` (stereo unspecified), “inactive”.
On to `CC1=NN=C(c2ccc(N)cc2)c2cc3c(cc2C1)OCO3`, for which the Potency entry is “inactive”.
